# The whole screen tested about 5,500 compounds, of which about 2,000 (36%) were called active. Roughly 18% stayed inconclusive and do not appear here. This is one part of the list. Unmarked numbers belong to inactive results. No stated cut-off is given here; in the data, active means normalized growth mostly below about 0.91 (no sharp cut-off); inconclusive means no clear call, values can overlap the other calls; inactive means mostly above about 0.92.
# Assay: chemical genetic growth profiling, strain panel (AID 1159580);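 further: tested at 20 µM; growth read once vehicle control cultures reached saturation at 30 °C; 1 = growth at the plate median or of vehicle wells; lower values mean less growth of the strain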
# Conditions: S. cerevisiae deletion strains, growth OD
# [1] = locus YAL013W, strain DEP1, hits give low values
# [2] = locus YBR229C, strain ROT2, hits give low values
# [3] = locus YDL101C, strain DUN1, hits give low values
# [4] = locus YDL134C, strain PPH21, hits give low values
# [5] = locus YDR150W, strain NUM1, hits give low values
# [6] = locus YEL061C, strain CIN8, hits give low values
# [7] = locus YGR078C, strain PAC10, hits give low values
# [8] = locus YHR030C, strain SLT2, hits give low values
# [9] = locus YHR087W, strain rtc3, hits give low values
# [10] = locus YJR043C, strain POL32, hits give low values
# [11] = locus YJR075W, strain HOC1, hits give low values
# [12] = locus YKL190W, strain CNB1, hits give low values
# [13] = locus YLR039C, strain RIC1, hits give low values
# [14] = locus YLR058C, strain SHM2 (second series), hits give low values
# [15] = locus YLR085C, strain ARP6, hits give low values
# [16] = locus YLR262C, strain YPT6, hits give low values
# [17] = locus YML094W, strain GIM5, hits give low values
# [18] = locus YMR219W, strain ESC1, hits give low values
# [19] = locus YMR263W, strain SAP30, hits give low values
# [20] = locus YMR307W, strain GAS1, hits give low values
# [21] = locus YNL153C, strain GIM3, hits give low values
# [22] = locus YNL298W, strain CLA4 (second series), hits give low values
# [23] = locus YNL322C, strain KRE1, hits give low values
# [24] = locus YNR030W, strain Alg12, hits give low values
# [25] = locus YPL055C, strain LGE1, hits give low values
# [26] = locus YPL241C, strain CIN2, hits give low values
# [27] = locus YPR135W, strain CTF4, hits give low values
smiles,measurement,setting,value
O=[N+]([O-])c1cnc2ccccn12,normalized growth,[1],1.02
same,normalized growth,[2],1.01
same,normalized growth,[3],1
same,normalized growth,[4],1.03
same,normalized growth,[5],0.964
same,normalized growth,[6],1
same,normalized growth,[7],1.01
same,normalized growth,[8],1.08
same,normalized growth,[9],1.01
same,normalized growth,"locus YJL187C, strain SWE1, hits give low values",0.992
same,normalized growth,[10],1.02
same,normalized growth,[11],1.03
same,normalized growth,[12],1.02
same,normalized growth,[13],1.05
same,normalized growth,[14],1.01
same,normalized growth,[15],1.01
same,normalized growth,[16],1.09
same,normalized growth,[17],0.995
same,normalized growth,[18],1.01
same,normalized growth,[19],1.02
same,normalized growth,[20],1.1
same,normalized growth,[21],1.03
same,normalized growth,[22],1.08
same,normalized growth,[23],1.02
same,normalized growth,[24],1.02
same,normalized growth,[25],1.02
same,normalized growth,[26],1.02
same,normalized growth,[27],1.11
c1ccc(-c2ncc3ccccn23)cc1,normalized growth,[1],1.01
same,normalized growth,[2],0.988
same,normalized growth,"locus YCL061C, strain MRC1, hits give low values",0.985
same,normalized growth,[3],0.975
same,normalized growth,[4],0.967
same,normalized growth,[5],0.974
same,normalized growth,[6],0.989
same,normalized growth,[7],0.998
same,normalized growth,[8],0.843
same,normalized growth,[9],0.999
same,normalized growth,[10],0.99
same,normalized growth,[11],1.03
same,normalized growth,[12],0.996
same,normalized growth,[13],0.786 (active)
same,normalized growth,[14],0.991
same,normalized growth,[15],0.9
same,normalized growth,[16],0.926
same,normalized growth,[17],0.936
same,normalized growth,[18],1.01
same,normalized growth,[19],0.971
same,normalized growth,[20],0.711
same,normalized growth,[21],0.979
same,normalized growth,[22],0.95
same,normalized growth,[23],1.01
same,normalized growth,[24],0.981
same,normalized growth,"locus YOL006C, strain TOP1, hits give low values",0.461 (active)
same,normalized growth,[25],1.03
same,normalized growth,[26],0.928
same,normalized growth,[27],0.753
CC(=O)OCC(=O)[C@@]1(O)CCC2C3CCC4=CC(=O)C=C[C@]4(C)[C@@]3(Cl)[C@@H](Cl)C[C@@]21C (stereo not given in full),normalized growth,[8],0.991
same,normalized growth,"locus YHR079C, strain IRE1, hits give low values",0.991
same,normalized growth,"locus YJL095W, strain BCK1, hits give low values",0.968
same,normalized growth,"locus YJR066W, strain TOR1, hits give low values",0.923
same,normalized growth,"locus YLR113W, strain HOG1, hits give low values",1.06
same,normalized growth,"locus YNL183C, strain NPR1, hits give low values",0.916
same,normalized growth,"locus YOR231W, strain MKK1, hits give low values",0.952
same,normalized growth,"locus YPL256C, strain CLN2, hits give low values",0.99

# Source: PubChem BioAssay AID1159580 (chemical genetic matrix, 2015)
